Assay results reported in PubChem BioAssay (NCATS).
Values joined by “and” are separate entries in the source; they are usually repeats but may differ in a detail not shown here. Equal entries are not always repeated. Inconclusive results are not listed. The source holds several records for some structures; these can differ, active in one and inactive in another. Active and inactive are the calls of the source. Unless noted, calls follow the shape of the dose curve; as a rule, active = well fitted curve in the direction sought with a large enough effect; inconclusive = small, poorly fitted or top-dose-only effect, or another doubt; inactive = no such curve, though single readings can be large; an effect the other way counts as inactive or inconclusive.

Experiments:
[1] = qHTS profiling of the MIPE4 collection as inhibitors of Plasmodium falciparum (3D7) proliferation (AID 743344; call rule not given here;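 also: scaled between DMSO vehicle wells and 0.29 µM artemisinin as full inhibition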); conditions: P. falciparum 3D7 in erythrocytes, SYBR Green DNA fluorescence, 72 h; at 28.5 µM unless noted
How it was run: (§1)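 Erythrocytes infected with P. falciparum (0.3% parasitemia, 2.5% hematocrit) incubated with compounds 72 h at 37 C, 5% CO2. Lysis with saponin/Triton buffer containing SYBR Green I, overnight at room temperature in the dark; DNA fluorescence (485/535 nm) normalised to 0.29 uM artemisinin and DMSO.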

[2] = qHTS profiling of the MIPE4 collection as inhibitors of Plasmodium falciparum (DD2) proliferation (Rep 2) (AID 743346; call rule not given here); conditions: P. falciparum Dd2 in erythrocytes, SYBR Green DNA, 72 h; at 28.5 µM unless noted
How it was run: as §1

[3] = qHTS profiling of the MIPE4 collection as inhibitors of Plasmodium falciparum (HB3) proliferation (AID 743347; call rule not given here;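 also: plate controls were DMSO vehicle wells for no effect and artemisinin wells for full effect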); conditions: P. falciparum HB3 in erythrocytes, SYBR Green DNA, 72 h; at 28.5 µM unless noted
How it was run: as §1

[4] = High-throughput drug toxicity screening in the BPDCN cell line Cal-1 (AID 1224825; call rule not given here); conditions: Cal-1 BPDCN cell viability, qHTS; at 45.8 µM (top of the series) unless noted
How it was run: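 500 Cal-1 cells/well, RPMI + glutamine + 10% FBS (phenol red-free); cpd added by pin tool; 48 h, 37C, 5% CO2; CTG 15 min RT, lumi read. Normalised: DMSO 100%, bortezomib 9.2 uM 0%.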

[5] = qHTS assay for measurement of the activity of small molecule inhibitors on Zika virus induced Caspase-3 activity in human iPSC derived neural progenitor cells (hNPCs) (AID 1224857); also: % of control where 0% means no effect; nearly all actives have a fitted effect of over 65% in size
How it was run: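 After overnight (16–20 h) culture at 350 cells/well, hNPCs get compound, then ZIKV 2 FFU/cell one hour later. Six hours on, Caspase-Glo 3/7 is added and luminescence measured.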

[6] = qHTS assay for measurement of the activity of small molecule inhibitors on Zika virus induced Caspase-3 activity in human astrocytoma cells (AID 1224859);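 also: plate controls were ZIKV-infected untreated cells for no effect and uninfected cells for full effect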
How it was run: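 Inhibition of Zika-induced caspase-3/7 activity: SNB-19 cells, 1 h compound pretreatment, ZIKV 2 FFU/cell for 6 h at 37 C, Caspase-Glo luminescence read-out.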

[7] = qHTS Screen of the MIPE 4.0 Collection Against Ewings Sarcoma (TC71) (AID 1259253); also: nearly all actives have a fitted effect of over 40% in size; also: potency is read from the fitted curve at half-maximal effect
How it was run: (§2)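 After a 4 h attachment period in RPMI/5% FBS, cells were pin-dosed with test compounds; DMSO served as negative and 9.2 uM bortezomib (final) as positive control. Luminescent CellTiter-Glo signal at 48 h defined viability.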

[8] = qHTS Screen of the MIPE 4.0 Collection Against Ewings Sarcoma (EW8) (AID 1259255); also: nearly all actives have a fitted effect of over 35% in size; also: potency is read from the fitted curve at half-maximal effect;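 as to viability: 100% = DMSO-treated cells and 0% = medium-only wells without cells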
How it was run: as §2

[9] = qHTS Screen of the MIPE 4.0 Collection Against Ewings Sarcoma (TC32) (AID 1259256); also: nearly all actives have a fitted effect of over 45% in size; also: potency is read from the fitted curve at half-maximal effect
How it was run: as §2

[10] = P-glycoprotein substrates identified in KB-8-5-11 adenocarcinoma cell line, qHTS therapeutic library screen (AID 1346987); also: nearly all actives have a fitted effect of over 65% in size; also: potency is read from the fitted curve at half-maximal effect
How it was run: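 KB-8-5-11, a colchicine-selected P-gp-overexpressing KB-3-1 subline, was grown without colchicine for the assay. Cells were seeded at 500 cells/well, dosed in concentration-response and incubated 72 h at 37 degree C, 5% CO2. Viability was read by CellTiter-Glo luminescence.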

[11] = qHTS profiling of the MIPE4 collection as inhibitors of Plasmodium falciparum (DD2) proliferation (AID 743345; call rule not given here); conditions: P. falciparum Dd2 in erythrocytes, SYBR Green DNA, 72 h; at 28.5 µM unless noted
How it was run: as §1

[12] = qHTS Screen of the MIPE 4.0 Collection Against Ewings Sarcoma (RDES) (AID 1259252); also: nearly all actives have a fitted effect of over 35% in size; also: potency is read from the fitted curve at half-maximal effect
How it was run: as §2

[13] = P-glycoprotein substrates identified in KB-3-1 adenocarcinoma cell line, qHTS therapeutic library screen (AID 1346986); also: nearly all actives have a fitted effect of over 60% in size;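 also: potency is read from the fitted curve at half-maximal effect; potency is for cytotoxicity meaning loss of cell viability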
How it was run: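 Cells seeded 500/well in DMEM/10% FCS; compounds pinned in dose-response; 72 h incubation; CellTiter-Glo added, 5 min, luminescence. KB-8-5-11 run ±tariquidar to test reversal of P-gp resistance.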

## O=C1NC(=O)C(=Cc2ccc3nccc(-c4ccncc4)c3c2)S1
[1]
  parasite growth, % of DMSO control: 6.28%
[2]
  parasite growth, % of control (lower = inhibition): 7.98%
[3]
  growth, % of control: 3.52%
[4]
  viability (% of control): 4.43%
[5]
  Potency: inactive
[6]
  Potency: inactive
[7]
  Potency: 0.166 µM (active)
[8]
  Potency: 0.132 µM (active)
[9]
  Potency: 0.0743 µM (active)
[10]
  Potency: 0.418 µM (active)

## C[C@H]1COc2c(N3CCN(C)CC3)c(F)cc3c(=O)c(C(=O)O)cn1c23
[1]
  parasite growth, % of DMSO control: 49.9%
[11]
  parasite growth remaining, % of DMSO control (lower = more inhibition): 69.9%
[2]
  parasite growth, % of control (lower = inhibition): 49.2%
[3]
  growth, % of control: 60.4%
[4]
  viability (% of control): 100%
[5]
  Potency: inactive
[6]
  Potency: inactive
[12]
  Potency: inactive
[7]
  Potency: inactive
[8]
  Potency: inactive
[9]
  Potency: inactive
[10]
  Potency: inactive

## C[C@@H]1[C@H](C)CC[C@]2(C(=O)O)CC[C@]3(C)C(=CC[C@@H]4[C@@]5(C)C[C@@H](O)[C@H](O)[C@@](C)(CO)[C@H]5CC[C@]43C)[C@@H]12
[1]
  parasite growth, % of DMSO control: 68.7%
[11]
  parasite growth remaining, % of DMSO control (lower = more inhibition): 90.5%
[2]
  parasite growth, % of control (lower = inhibition): 52.5%
[3]
  growth, % of control: 43.6%
[4]
  viability (% of control): 122%
[5]
  Potency: inactive
[6]
  Potency: inactive
[12]
  Potency: inactive
[8]
  Potency: inactive
[9]
  Potency: inactive
[13]
  Potency: inactive
[10]
  Potency: inactive

## Nc1ccc(C(=O)Nc2cccc(-c3nc(N4CCOCC4)c4oc5ncccc5c4n3)c2)cn1
[1]
  parasite growth, % of DMSO control: 6.14%
[11]
  parasite growth remaining, % of DMSO control (lower = more inhibition): 6.97%
[2]
  parasite growth, % of control (lower = inhibition): 9.55%
[3]
  growth, % of control: 2.51%
[4]
  viability (% of control): 4.11%
[5]
  Potency: inactive
[6]
  Potency: inactive
[12]
  Potency: 18.7 µM (active)
[7]
  Potency: 16.6 µM (active)
[8]
  Potency: 18.7 µM (active)
[9]
  Potency: 16.6 µM (active)
[13]
  Potency: inactive and 13 µM (active)
[10]
  Potency: inactive and 9.2 µM (active)

## COc1cccc2c1C(=O)c1c(O)c3c(c(O)c1C2=O)C[C@@](O)(C(=O)CO)C[C@@H]3O[C@H]1C[C@H](N)[C@H](OC2CCCCO2)[C@H](C)O1 (stereo not given in full)
[1]
  parasite growth, % of DMSO control: 5.43%
[11]
  parasite growth remaining, % of DMSO control (lower = more inhibition): 7.89%
[2]
  parasite growth, % of control (lower = inhibition): 7.8%
[3]
  growth, % of control: 3.44%
[4]
  viability (% of control): 1.87%
[5]
  Potency: inactive
[6]
  Potency: inactive
[12]
  Potency: 1.18 µM (active)
[7]
  Potency: 0.662 µM (active)
[8]
  Potency: 0.166 µM (active)
[9]
  Potency: 0.0037 µM (active)
[10]
  Potency: 5.26 µM (active)

## c1cncc(CN2CCC(n3ncc4c(N5CCOCC5)nc(-c5ccc6[nH]ccc6c5)nc43)CC2)c1
[1]
  parasite growth, % of DMSO control: 4.76%
[2]
  parasite growth, % of control (lower = inhibition): 18.3%
[3]
  growth, % of control: 8.55%
[4]
  viability (% of control): 9.02%
[5]
  Potency: inactive
[6]
  Potency: inactive
[12]
  Potency: 13.2 µM (active)
[7]
  Potency: 13.2 µM (active)
[8]
  Potency: 6.62 µM (active)
[9]
  Potency: 5.9 µM (active)
[10]
  Potency: 469 nM (active) and 2.31 µM (active)

## CC(C)c1cc(C(C)C)c(CC(=O)NS(=O)(=O)Oc2c(C(C)C)cccc2C(C)C)c(C(C)C)c1
[1]
  parasite growth, % of DMSO control: 82.5%
[3]
  growth, % of control: 89.6%
[4]
  viability (% of control): 60.9%
[5]
  Potency: inactive
[6]
  Potency: inactive
[12]
  Potency: 7.43 µM (active)
[7]
  Potency: 0.743 µM (active)
[8]
  Potency: 7.43 µM (active)
[9]
  Potency: inactive
[10]
  Potency: 7.31 µM (active)
